GLS inh = blocks human kidney-isoform glutaminase activity; O94925; GLS enzymatic activity, qHTS titration; Potency, µM (doses to about 45.5 µM), for inactives: at the top dose activity change, negative = inhibition, hits mostly inhibitors; 410,000 compounds, 0.21% hits; AID 624170; note: % is set by controls: 0 for no effect and ±100 for the full control effect
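Human kidney-isoform GLS in 45 mM KH2PO4 pH 8.2, 0.02% Tween-20, with compound, started with 1mM L-Glutamine (added stock). Glutamate oxidase/HRP/Amplex red coupled fluorescence read at start and after 30 min at RT.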
BAZ2B block = BAZ2B (human) inhibition; Q9UIF8; AlphaScreen BAZ2B-H3K14Ac peptide displacement; Potency, µM (highest dose often 114 µM), inactives show top-dose activity change, negative = inhibition, hits mostly inhibitors; 360,000 compounds, 4.4% hits; note: % is set by controls: 0 for no effect and ±100 for the full control effect; nearly all actives have a fitted effect of over 60% in size
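AlphaScreen luminescence quantifies BAZ2B engagement of H3K14Ac peptide; the protein and biotinylated peptide are both at 50 nM final, buffer PBS pH 7.4 with 0.01% Tween-20, all steps at room temperature.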
JMJD2A Tudor = JMJD2A Tudor domain (human) inhibition | O75164 | AlphaScreen JMJD2A-Tudor / H3K4me3 peptide binding | Potency, µM (highest dose often 114 µM), inactives show top-dose activity change, negative = inhibition, actives largely listed as inhibitors | 390,000 compounds, 4.4% hits | AID 504339; note: % is set by controls: 0 for no effect and ±100 for the full control effect; nearly all actives have a fitted effect of over 50% in size
G9a inh = blocks human histone lysine methyltransferase G9a; Q96KQ7; G9a H3K9 monomethylation, AlphaScreen, 2 h; Potency, µM (titrated, usually from 102 µM), without a hit: top-dose activity, negative = inhibition, most hits filed as inhibitors; 350,000 compounds, 8.8% hits; AID 504332; note: % is set by controls: 0 for no effect and ±100 for the full control effect; nearly all actives have a fitted effect of over 75% in size
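AlphaScreen detection with an anti-monomethyl H3K9 antibody quantified product after a 2 h room-temperature reaction containing 500 nM biotinylated H3K9 peptide, 20 µM SAM and 20 nM enzyme, which had been preincubated 15 min with compound.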
HP1b chromo inh = inhibitors of HP1-beta chromodomain binding to methylated histone tails; AlphaScreen HP1-beta / biotin-H3K9me3 peptide binding; Potency, µM (doses to about 114 µM), without a hit: top-dose activity change, negative = inhibition, usual class: inhibitors; 390,000 compounds, 0.56% hits; note: nearly all actives have a fitted effect of over 70% in size
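AlphaScreen: HP1-beta (50 nM) preformed 30 min with biotin-H3(1-18)K9me3 peptide (50 nM) in PBS pH 7.4, 0.01% Tween-20. Compound added for 30 min at RT, then streptavidin donor/nickel chelate acceptor beads (10 ug/mL) for 30 min.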
The depositor's hits bear a star; ? = inconclusive; / = no result shown; [ ] = dose if it differs, or a comment. Hits are enriched below; roughly 10% of the tested compounds scored in any of these assays. Calls come from the whole dose curve; as a rule, active = well fitted curve in the direction sought with a large enough effect; inconclusive = small, poorly fitted or top-dose-only effect, or another doubt; inactive = no such curve, though single readings can be large; an effect the other way counts as inactive or inconclusive. Potency is the fitted concentration of half-maximal effect.

SMILES	GLS inh	BAZ2B block	JMJD2A Tudor	G9a inh	HP1b chromo inh
Cc1cccc(-n2c(SCC(=O)NCC3CCCO3)nc3ccccc3c2=O)c1C (stereo unspecified)	-2%	6%	8%	14%[12.7 µM]	26%
Cc1cccc(C(=O)Nc2nnc(-c3cccnc3)o2)c1	45%	50µM*	?	36%	17%
CCn1c2ccc(C)cc2c2nnc(SCCN3CCCCC3)nc21	-12%	2%	-21%	7%	-1%
CN(C)CCN(C(=O)c1ccco1)c1nc2cc3c(cc2s1)OCCO3	30%	-24%	-10%	/	25%
CC1CCCC/C1=N\NS(=O)(=O)c1ccc(Br)cc1 (stereo unspecified)	18%	-5%	-2%	3.5µM*	47%
O=C(CCSCc1ccc(Cl)cc1)N1CCN(c2ccccc2F)CC1	-3%	3%	0%	-12%[59 µM]	36%
O=C(Oc1cccc(C(=S)N2CCOCC2)c1)c1ccccc1	-7%	-9%	-30%	7.1µM*	?
C=CCn1c(SCC(=O)c2ccc(O)c(O)c2)nnc1-c1ccc(OC)cc1	3%	-19%	?	-3%[0.501 µM]	4%
CC1(C)CCCC2=C1CC1C(=O)N(O)C(=O)C1C2 (stereo unspecified)	20%	19%	-2%	-1%	28%
CCNC(=O)/C(C#N)=C/c1c(N2CCN(c3ccccc3)CC2)nc2c(C)cccn2c1=O	-3%	-1%	?	-13%[2.33 µM]	?
O=c1[nH]c2ccc(S(=O)(=O)N3CCN(c4ccccc4F)CC3)cc2s1	3%	-29%	-16%	14µM*	31%
CCc1cccc(NC(=O)Nc2csc3c2CCCC3)c1	-6%	17%	-19%	33%[59 µM]	71%
COCCNC(=O)c1ccc2c(=O)n(CCCN3CCCC3=O)c(=S)[nH]c2c1	-24%	?	?	?	14%
O=C1c2ccccc2C(=O)c2c1ccc(C(=O)N1CCCCC1)c2NCCO	0%	-5%	-19%	18%[59 µM]	-23%
CCC(C)NC(=O)C1CCN(C(=O)c2ccc(-n3ccc4ccccc43)s2)CC1 (stereo unspecified)	-8%	2%	-19%	4%[59 µM]	-7%
CC12CCC=CC1C(c1ccoc1)N(Cc1ccccc1)C2=O (stereo unspecified)	/	/	-33%	/	-7%
Cc1ccc2c(c1)-c1onc(C(=O)N(C)c3ccc(F)cc3)c1CO2	3%	2%	-13%	9%[59 µM]	28%
CC(Oc1ccc(F)cc1)C(=O)Nc1ccccc1N1CCCCC1 (stereo unspecified)	-1%	36%	63%	161%	99%
NC(=O)C1CCN(c2oc(-c3ccccc3)nc2S(=O)(=O)c2ccc(Br)cc2)CC1	7%	?	32µM*	/	48%
CN1CCN(NS(=O)(=O)c2ccc(Cl)cc2)CC1	-20%	1%	-11%	1.1µM*	15%
O=C(CN1CC(=O)Nc2ccccc21)Nc1ccc(F)c(F)c1	-16%	-1%	-5%	8.9µM*	51%
COc1ccccc1C=NN1C(=O)CSC1=S	23%	/	?	/	?
COc1ccc(-c2n[nH]c(C)c2-c2ccc(Cl)cc2)c(O)c1	-12%	-38%	?	7%[0.501 µM]	15%
CCC1CCCCN1CCCNC(=O)Cn1c(=O)c2cccn2c2cccnc21 (stereo unspecified)	-3%	-16%	-8%	27%	18%
CC1CCC2(CC1)NC(=O)N(CC(=O)Nc1nc(-c3ccc(F)cc3)cs1)C2=O (stereo unspecified)	9%	-3%	5%	50µM*	12%
CCN(CCN(C)C)C(=O)c1ccc2c(c1NCCO)C(=O)c1ccccc1C2=O	-23%	50µM*	-28%	16µM*	?
CC(=O)N1c2ccc(S(=O)(=O)NCC3CCC(C(=O)Nc4cccc(F)c4)CC3)cc2CC1C (stereo unspecified)	-6%	-14%	-15%	-4%[59 µM]	20%
Clc1ccc(C2Nc3cccc4cccc(c34)N2)cc1	6%	?	?	35µM*	-19%
Cc1nc2cc(NCc3ccccc3O)ccc2n1Cc1ccccc1	-29%	20µM*	32µM*	/	?
O=C(NC(=S)Nc1ccccc1[N+](=O)[O-])c1cncc(Br)c1	3%	-28%	-29%	45µM*	-10%

Bioassay records deposited in PubChem BioAssay by National Center for Advancing Translational Sciences (NCATS).
